# Source: the supplement of paper PMC6555819
# Key:
# Assay in all cases: PBM binding z-score (relative to random genomic background probes); higher = stronger binding; sequences stand for … in GC…GCGATTGACAGCGTAGAATGAAGG
# [1] = system: PPARg:RXRa DBDmut IVT, anti-RXR (DBD mutation: RXRa K156A/R161A, NR concentration 270 nM, RXRa partner concentration 90 nM)
# Outline: (§1)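 For binding z-scores, the reference was random background probes on custom Agilent 4×180K protein-binding microarrays. These arrays were incubated 1 h with ligand-free nuclear receptor dimers in PBS pH 7.4, 2% milk, 0.02% Triton X-100, 1 mM DTT, 0.2 mg/mL BSA and 0.4 mg/ml salmon testes DNA. Fluorescence was scanned after antibody detection of each partner (one per run) and regression-normalized.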
# [2] = system: PPARg:RXRa IVT, anti-PPARg (NR concentration 270 nM, RXRa partner concentration 90 nM)
# Outline: as §1
# [3] = system: PPARg DBDmut:RXRa IVT, anti-PPARg (DBD mutation: PPARg1 K132A/R137A, NR concentration 270 nM, RXRa partner concentration 90 nM)
# Outline: as §1
# [4] = system: PPARg DBDmut IVT, anti-PPARg (DBD mutation: PPARg1 K132A/R137A, NR concentration 270 nM)
# Outline: as §1
# [5] = system: PPARg homodimer (NR concentration 180 nM)
# Outline: as §1
# [6] = system: PXR:RXRa (NR concentration 270 nM, RXRa partner concentration 90 nM)
# Outline: as §1
# [7] = system: PXR homodimer (NR concentration 270 nM)
# Outline: as §1
# [8] = system: RARa:RXR (NR concentration 270 nM, RXRa partner concentration 90 nM)
# Outline: as §1
# [9] = system: RARa homodimer (NR concentration 270 nM)
# Outline: as §1
# [10] = system: RARb:RXRa (NR concentration 270 nM, RXRa partner concentration 90 nM)
# Outline: as §1
# [11] = system: RARb homodimer (NR concentration 270 nM)
# Outline: as §1
# [12] = system: RARg:RXRa (NR concentration 270 nM, RXRa partner concentration 90 nM)
# Outline: as §1
# [13] = system: RARg homodimer (NR concentration 270 nM)
# Outline: as §1
# [14] = system: RXRa DBDmut IVT, anti-RXR (DBD mutation: RXRa K156A/R161A, NR concentration 90 nM)
# Outline: as §1
# [15] = system: RXRa homodimer (NR concentration 180 nM)
# Outline: as §1
# [16] = system: THRa:RXRa (NR concentration 90 nM, RXRa partner concentration 90 nM)
# Outline: as §1
# [17] = system: THRa homodimer (NR concentration 90 nM)
# Outline: as §1
# [18] = system: VDR homodimer (NR concentration 270 nM)
# Outline: as §1
Sequence,PBM binding z-score [1],PBM binding z-score [2],PBM binding z-score [3],PBM binding z-score [4],PBM binding z-score [5],PBM binding z-score [6],PBM binding z-score [7],PBM binding z-score [8],PBM binding z-score [9],PBM binding z-score [10],PBM binding z-score [11],PBM binding z-score [12],PBM binding z-score [13],PBM binding z-score [14],PBM binding z-score [15],PBM binding z-score [16],PBM binding z-score [17],PBM binding z-score [18]
CTCGAAAGGTCGGTTGAGGTGCGTATACGGATAA,-0.22,0.354,-0.47,-0.617,0.786,1.84,0.0676,1.44,-0.0377,2.92,1.76,2.59,2.85,0.676,2.12,3.88,-0.208,0.626
TCGAGTAGGTTACCAATAGGGCATTCAGCTTTCT,3.28,2.9,-0.0313,0.193,-0.151,0.391,-0.656,0.441,-0.367,1.08,0.965,1.78,0.593,0.262,0.749,0.215,-0.961,-0.368
TCGAGTAGGTGAGTCGGGGCATTCAGCCAACATA,3.41,2.92,-0.294,-0.634,-0.137,-0.178,-0.0256,-0.138,-0.397,0.298,0.348,-0.294,-0.378,0.0607,-0.201,0.829,-0.305,0.0574
CTACCCAGGTGAACAAGGTCGTTGATTACTATTC,1.84,2.27,0.299,-0.0404,0.541,2.03,0.96,1.61,0.91,1.29,1.57,1.18,0.941,0.701,1.46,2.94,1.87,1.92
TCAGACAGTTGAAGGTAACTCAGGTACGCAGTCG,2.22,0.0381,-0.122,-0.183,0.684,0.701,0.165,0.843,-0.196,0.547,-0.0141,0.206,0.167,1.29,0.943,1.17,0.195,0.508
ACAGACAGGTGAGTGAAGGTGACTCAGCTGGACG,0.718,1.24,0.42,-0.00311,-0.248,-0.0313,-0.405,0.49,0.0445,0.935,0.821,0.36,0.791,-0.543,0.523,2,-0.223,-0.311
GCTTACGGGTCAAAGGTAATAGCATGAATAGAAT,4.96,5.28,1.42,0.842,1.61,4.26,-0.182,6.23,0.248,3.87,2.5,5.3,4.22,1.97,6.87,3.07,-0.169,1.06
CCTTACGGGTCACTCCAGGTGATAGCATCGGAGT,2.72,3.72,-0.0866,-0.18,1.04,3.75,0.145,3.53,0.42,3.51,2.96,4.43,4.29,1.6,4.45,4.81,0.559,1.16
CGTCAAAGTTCAACTAAGGTAATGTAAAGCACGC,0.526,2.28,0.986,1.3,3.39,5.58,3.59,4.17,1.99,5.18,4.29,5.86,6.53,4.51,5.18,5.18,1.31,3.69
GATTCAGGGTCAAGGCCAGAGTACGCGTATTGAT,3.79,4.63,1.51,0.0606,3.59,4.81,0.452,5.58,0.724,4.92,4.04,6.08,5.81,3.03,7.1,3.87,2,3.02
ATCGAAAGGTTGTGAGGTGAGTATACAGAAAGGC,-0.125,0.638,0.845,0.495,0.431,0.336,0.498,1.15,0.35,1.45,1.22,1.14,1.19,-0.0955,1.24,2.23,1.49,0.162
CGTCCAAGGTCAAAGTTCAGTGAAGAGATGACGG,3.41,5.08,0.409,1.29,3.79,6.59,3.31,8.01,1.47,5.44,4.6,7.44,7.1,4.25,8.84,4.31,1.92,4.39
CGAACAAGGTCAGAACAGGACAGTGAAGGATGAT,2.79,3.05,0.722,0.826,1.5,3.22,0.399,2.47,0.0836,4.31,3.28,4.38,4.86,2.29,3.5,4.28,1.11,1.14
AGAATGAGGTTTCCAAAGATCAGGGAAACGCTTG,0.298,-0.0805,0.256,0.153,-0.417,-0.387,-0.601,-0.144,-0.745,-0.151,-0.579,-0.0652,-0.103,-0.247,0.124,-0.118,-0.311,-0.385
TCTAGTAGTTGAAGGGCAACCGACGAGTCCGTTT,1.78,0.527,0.13,-0.187,0.499,0.507,0.346,-0.0241,0.58,1.4,1.29,0.178,0.164,1.02,0.622,0.117,-0.38,0.676
TCTTGTCGATCAATAGAGGTTAAGAAAGTGCGCT,1.37,0.566,1.29,0.928,0.669,2.97,0.471,1.82,-0.217,1.09,1.53,0.847,0.688,0.601,1.46,1.94,-0.159,0.435
TGAATGAGGTTAAAGATCAGGTAACGTGGCGTCG,2.2,3.62,0.604,0.742,0.811,2.19,0.0433,3.18,0.33,2.01,0.893,2.55,1.38,0.98,3.9,3.29,1.42,0.674
CCTTACGGGTTACTGACAGGTTATAGCATTTGGA,1.04,0.57,-0.172,-0.367,1.21,0.825,0.22,1.51,0.545,0.924,0.885,2.22,0.806,0.177,1.54,1.11,-0.00572,0.261
TATACAGGGTCACAGGCCAGAGTACGAATGTCGA,2.88,5.43,2.95,3.73,3.45,4.32,0.522,5.21,1.31,4.8,3.83,5.96,5.41,2.61,6.79,3.92,1.94,2.51
CGTCCAAGGTGAGAGAGGTCAGTGAATGCCGAGT,2.16,2.49,-1.39,-1.25,2.8,3.75,2.87,3.54,0.726,3.46,4.13,3.38,3.7,0.994,2.89,3.33,1.95,3.07
ATCGAAAGGTCGAGGGTGAGTATACCCACCCGAA,-0.26,1.94,0.623,0.934,0.976,2.41,-0.393,3.41,0.53,4.09,2.59,4.14,4.24,0.471,4.59,1.94,-0.00779,0.138
GATACAGGGTCAAGGCCCGAGTACGCGTATTGAT,2.09,3.66,0.597,-0.396,1.27,3.48,0.163,4.6,0.3,4.31,3.19,5.42,5,2.42,5.69,3.47,0.807,2.35
CCTAGTTGGTCAGGATGTCACACACCGGATATGA,0.536,1.16,0.182,0.583,1.42,0.0986,0.254,0.0158,1.18,0.798,1.17,0.74,1.1,0.164,0.209,0.0669,0.525,0.443
TTACCAAGGTGAAGGTCGTTGAGCCCTCTGTAGA,1.99,3.36,-0.0104,-0.329,0.702,1.16,-0.0928,1.57,-0.872,2.07,1.79,1.3,1.08,0.1,1.59,2.14,0.652,0.688
ACTGGTTGGTCAGCTGAGGTCACACACAATTCGG,0.671,2.22,1.22,0.402,3.12,5.37,2.47,4.61,1.92,3.73,4.63,4.08,4.57,1.23,4.2,5.13,5.73,4.2
CCTTACGGGTCCAGGTTATAGCACGGGTGGTACG,-1.08,-0.342,-0.7,-1.74,-0.0235,-0.402,-0.186,-0.536,0.162,0.245,0.293,-0.0416,0.158,-0.824,0.106,0.171,0.291,0.862
GCTGACGGGTCAAAGGTTATAGCATGAATAGAAT,1.23,4.56,0.893,0.679,3.42,5.8,0.288,8.03,0.75,4.63,3.04,6.46,4.08,1.66,9.14,3.85,-0.263,0.919
CGTCAAAGTTCAAGGTAACGTTACAGAAAGCAGC,1.03,2.42,0.621,1.08,3.53,4.49,3.12,3.46,2.12,5.26,4,5.44,6.2,4.52,4.96,2.94,1.13,3.32
ACACGGAGGACAAAGGTCAGAGCTACGCCAGTGA,0.363,3.8,0.472,-0.253,3.82,3.92,0.625,4.81,1.1,4.58,4.59,6.1,5.24,1.57,5.15,3.56,0.702,1.17
